Out of some 21,000 compounds screened, fewer than 10 showed an effect of 50% or more. Only a sample is shown. Entries with a potency or affinity are not part of this list.

The subject of the assay is Acinetobacter baumannii. The conditions noted are these: Concentration 300 ug.mL-1; ASSAY_TEST Inhibition of Bacterial Growth; detection method Absorption (OD600); MEDIA CAMHB; plate type 384well; NBS; CORNING #3640; time 18 hr.
A word on the Inhibition: it is the drop in the measured response relative to a control, in per cent. `NS(=O)(=O)N1CCCNCC1`: the Inhibition was 17.02%.
`CCN(CC)C(=O)NCC[S+]([O-])C(C)(C)C` (stereo unspecified): the Inhibition is given as 4.98%.
For `CN(CCc1ccc(Br)cc1)C(=O)CCCN` the value was 4.12%.
For `CNC(=O)c1c(C)cccc1NCCCOC` the value was 4.81%.
For `COc1ccc(OCCCC(=O)NCCN(C)C)cc1` the value was 9.28%.
For the compound `COCCN1CCCN(C(=O)C(C)C)CC1`, the Inhibition is -1.05%.
To `O=C1CN(C(=O)c2ccn(-c3ccccc3)n2)CCN1` belongs 1.11%; to `NC1CCN(CC(=O)N2CCOCC2)CC1`, 3.07%.
To `CC(O)(CN)C(F)(F)F` (stereo unspecified) belongs -3.1%; to `CC(N)CCNS(=O)(=O)c1ccccc1` (stereo unspecified), 10.98%.
For `NCC(=O)NCc1ccncc1`, the Inhibition came to 9.5%.
To `O=C(Nc1cccc(CN2CCCC2=O)c1)C1CC1` belongs 1.2%; to `CC(C)CCNC(=O)CCn1cc(Br)ccc1=O`, 8.21%.
To `COc1ccc(C(=O)NCC2(C)COC2)c(F)c1F` belongs 4.61%; to `CO[C@@H]1CN[C@@H](c2nc(C)no2)C1`, -0.59%.
For `COCc1cccc(-c2nc(C3CCOC3)no2)n1` (stereo unspecified) the value was 9.25%; for `Cc1cc(=O)cc(C(=O)N2CCCC(C)(C#N)C2)o1` (stereo unspecified), 0.52%; for `CN(CCCS(C)(=O)=O)CC1CCN(CCO)CC1`, 0.5%.
Turning to `O=C(c1cncc(F)c1)N1CC(N2CCCCC2)C1`, the Inhibition is on record as 2.2%.
To `CN(CC1CCOCC1)C(=O)NCc1ccco1` belongs 4.16%; to `Cn1ccnc1CN(Cc1ccc(CO)o1)C1CC1`, 10.44%.
For `Cc1nc(C(C)(C)N)sc1C` the value was 11.05%; for `Nc1nc(CCCNC(=O)Cc2ccsc2)cs1`, 10.16%; for `Cn1nnnc1SCc1cc(Cl)c2c(c1)OCCO2`, 3.66%.
To `O=S(=O)(c1ccco1)N1CCOCc2ccccc21` belongs 6.19%.
With `N#Cc1ccc(OCC(O)CN2CCSCC2)cc1` (stereo unspecified), the Inhibition is given as 10.14%.
To `Cc1cccc(C2NCCNC2=O)c1` (stereo unspecified) belongs 12.66%; to `COCCN(Cc1cnn(C)c1)C(=O)C1CCNC1` (stereo unspecified), 2.42%; to `CN1CCN(C(C)(C)CNC(=O)Nc2cn[nH]c2)CC1`, -0.91%.
In the case of `O=C(NCCCOC(F)F)NCc1ccc(Br)o1`, the Inhibition was determined as 3.72%.
With `O=C(NC1CCCOc2ccc(F)cc21)c1c[nH]nn1` (stereo unspecified), the Inhibition is recorded as 8.95%.
To `COC(=O)CN1CCN(C(=O)N(C)C)CC1` belongs 20.07%; to `COc1ccc(SCC(=O)NC2CCN(C)CC2)cc1`, 2.47%.
For `COCCN(C)C[C@@H]1CN(C(=O)C2CCC2)C[C@@H]1CO` the value was 6.32%; for `CN(CCS(=O)(=O)c1ccc(Cl)cc1)CC(=O)N(C)C`, -3.7%.
Take `CSCC(=O)NC1CCCC1`: the Inhibition is 5.49%.
To `CCS(=O)(=O)NCCCNS(=O)(=O)c1ccc(C)cc1` belongs 0.89%; to `COc1ccc(Cl)cc1NC(=O)NC1CCS(=O)(=O)C1` (stereo unspecified), 6.86%; to `O=C(Nc1ccc(NC(=O)C2CC2)nc1)c1ccsc1`, 12.11%.
For `COCCOCC(=O)N(C)C(C)c1ccncn1` (stereo unspecified) the value was 0.44%; for `CCN(C(=O)CN1CCNC(=O)C1)c1ccc(F)cc1`, 7.47%; for `CNC[C@@H]1C[C@@H](O)CN1`, 4.99%.
For `CC(C)c1noc(CN2CCSCC2)n1` the value was 17.17%; for `Cc1ccc(C(CN)N2CCOCC2)o1` (stereo unspecified), 1.38%; for `CCc1nc(CNCC2CCN(CCO)CC2)no1`, 11.72%.
Take `CCN(CC)C(C)CNC(=O)c1csc(NC(C)=O)n1` (stereo unspecified): the Inhibition amounted to 5.75%.
To `COCC(=O)Nc1ccc(-n2cccn2)nc1` belongs -2.46%.
To `CCC(C)(CO)NC(=O)c1sc(COC)nc1C` (stereo unspecified) belongs 6.56%; to `CCC(N)C(=O)N1CCOCC1` (stereo unspecified), 3.92%.
For `CC[C@H](N)C(=O)N1CC(Oc2c(C)cccc2C)C1` the value was 6.21%.
Consider `O=C(NC1CCCOC1)c1ccc2c(c1)OCCO2` (stereo unspecified), for which the Inhibition stood at 9.3%.
For `CCCN1CCC(N2CCC(C(N)=O)CC2)CC1` the value was -0.38%; for `NC1CCN(Cc2ccc(F)c(F)c2)CC1`, 10.51%.
To `COc1cn(-c2ccccc2)nc1C(=O)NCC(C)C` belongs 12.56%.
For `c1cncc(N2CCCCC2)c1` the value was 8.5%; for `Cc1cc(CN)n(C)n1`, 8.01%.
Regarding `Cc1nc(CC(=O)NCC(C)n2ccnc2)cs1` (stereo unspecified), the Inhibition is recorded as 5.87%.
With `CCc1noc(C(C)NC(=O)c2cccnc2C)n1` (stereo unspecified), the Inhibition was 6.44%.
To `COc1c(F)cccc1CN1C[C@H](O)[C@@H](N(C)C)C1` belongs 9.85%; to `CC(C)(C)OC(=O)c1ncccc1N`, 5.28%; to `CCC(=O)c1ccc(CN)cc1`, 12.11%.
With `CSCC(=O)Nc1ccc(C(=O)NCC(F)(F)F)cc1`, the Inhibition worked out at 10.77%.
For `CC(=O)N1CCN(CCNC(=O)c2cc(Br)c[nH]2)CC1` the value was 4.86%; for `CNC(=O)C(C)(C)Oc1cccc(Cl)c1`, 6.59%; for `O=C(C1CCC1)N(Cc1ccccn1)C1CC1`, 0.99%.
To `Cc1nccn1CC(=O)Nc1ccnn1C` belongs 1.95%.

The values are drawn from ChEMBL document CHEMBL4513160, “CO-ADD screening of MMV (CH) - Small Polar Library”.
